# Compounds with a hit are over-represented: about 3.4% of the library has one in this group of screens.
# FBW7 act: human FBW7 E3 ligase activation, primary screen; Q969H0; AlphaScreen FBW7–phospho-cyclin E peptide binding, activator screen; normalized activity (activation), % at 26.1 µM; hit rate 0.13% among 650,000; in the data active means normalized activity above about 1.9%;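 further: purified mutant Fbw7 with reduced substrate affinity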
# Target sequence (Q969H0 whole entry, looked up): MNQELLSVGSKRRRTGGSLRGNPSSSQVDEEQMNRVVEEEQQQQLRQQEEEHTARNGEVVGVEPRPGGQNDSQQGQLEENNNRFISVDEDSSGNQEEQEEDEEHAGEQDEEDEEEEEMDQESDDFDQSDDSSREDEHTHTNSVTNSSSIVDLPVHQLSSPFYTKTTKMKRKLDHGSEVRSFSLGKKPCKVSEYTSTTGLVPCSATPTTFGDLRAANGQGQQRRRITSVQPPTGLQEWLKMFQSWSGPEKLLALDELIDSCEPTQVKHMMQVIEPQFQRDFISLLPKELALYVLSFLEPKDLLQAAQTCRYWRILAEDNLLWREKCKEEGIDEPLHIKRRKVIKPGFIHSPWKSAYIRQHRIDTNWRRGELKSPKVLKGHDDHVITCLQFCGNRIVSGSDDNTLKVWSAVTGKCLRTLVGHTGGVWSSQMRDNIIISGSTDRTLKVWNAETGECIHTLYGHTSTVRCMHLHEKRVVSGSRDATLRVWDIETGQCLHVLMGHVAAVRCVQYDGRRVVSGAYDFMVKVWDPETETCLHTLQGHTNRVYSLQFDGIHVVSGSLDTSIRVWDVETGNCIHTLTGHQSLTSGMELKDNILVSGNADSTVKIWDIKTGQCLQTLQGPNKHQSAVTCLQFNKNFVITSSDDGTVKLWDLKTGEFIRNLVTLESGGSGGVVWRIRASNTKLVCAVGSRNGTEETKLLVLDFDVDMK
# GPR151 ag: activators of human GPR151. Q8TDV0. PathHunter beta-arrestin GPR151 cells, luminescence. activation, % at 11.2 µM. hit rate 1% among 650,000; in the data active means activation above about 4.9%;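 further: 0% = median of compound wells and 100% = cells with positive control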
# MITF inh: inhibitors of human MITF | O75030 | AlphaScreen MITF homodimerization, bead proximity signal | inhibition, % at 2.6 µM | hit rate 0.91% among 650,000; in the data active means inhibition above about 50%;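 further: 0% = vehicle wells with protein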
# TEAD-YAP block: TEAD-YAP interaction inhibition | inhibition, % at 9.12 µM | HEK-TIYL cells, TEAD-Gal4/YAP UAS-luciferase luminescence | hit rate 1.4% among 640,000; in the data active means inhibition above about 32%;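 further: 0% = median of test compound wells and 100% = reference inhibitor wells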
# Starred values were filed as active, the others as inactive.
SMILES,FBW7 act,GPR151 ag,MITF inh,TEAD-YAP block
CCCCN1C(=O)c2cccc3c(NC(=O)c4ccc(C#N)cc4)ccc1c23,0.2,-1.8,12.9,48.3*
CCOC(=O)c1ccc(CNC(=O)CSc2nc(N)c3c(C)c(C)sc3n2)cc1,0.1,1.8,4.3,2.9
CCCN(CCC)C(=O)C(CC)Sc1nc2n[nH]c(C)c2c(=N)n1-c1cccc(OC)c1 (configuration not stated),0.0,1.0,10.5,49.9*
c1ccc2[nH]c(CNc3nc(N4CCN(Cc5ccc6c(c5)OCO6)CC4)nc4c3ncn4-c3ccsc3)nc2c1,-0.1,-0.2,-2.9,84.7*
CC(C)Cc1ccc(C(C)C(=O)O)cc1 (configuration not stated),0.0,0.2,2.4,9.8
COc1ccc(CCNc2nc(Nc3cnccn3)nc3c2ncn3-c2ccsc2)cc1,-0.1,2.9,2.6,5.1
O=C(CN1CCN(C/C=C/c2ccccc2)CC1)NCCCc1ccccc1,0.0,-0.9,0.6,1.2
O=C(COc1ccc(S(=O)(=O)NC2CCCCC2)cc1)NC1CCCCCC1,0.8,1.4,4.4,34.5*
COc1ccc(S(=O)(=O)Oc2c(OC)cc(C=O)cc2OC)cc1,-0.1,0.4,-1.2,39.2*
CN1CCN(Cc2cc(Cl)c3cccnc3c2O)CC1,-1.2,0.2,78.7*,53.6*
O=C(Nc1ccc2c(c1)CCC2)c1ccc2c(c1)OCO2,-0.1,-5.5,14.7,58.9*
CCOc1cc(C2C(C(=O)Nc3ccccc3)=C(C)Nc3ncnn32)ccc1OC(=O)c1ccccc1 (configuration not stated),0.6,-1.5,-0.2,-7.5
O=C(Nc1ccc(Cc2ccncc2)cc1)c1ccc(Cl)cc1Cl,0.1,-1.4,5.3,38.3*
Cc1ccc(NC2=NCC(=O)N2C2CCCC2)cc1,-0.1,-5.6,0.3,56.3*
COc1ccc(C2=CC(c3cc(OC)ccc3OC)n3ncnc3N2)cc1 (configuration not stated),-0.1,-1.0,0.0,49.8*
c1ccc(CC2CCN(Cc3ccccn3)CC2)cc1,-0.3,3.2,23.8,2.0
O=C1CS/C(=N/N=C/c2ccccc2)N1,0.3,-1.1,0.5,-0.7
N#Cc1ccccc1NC(=O)c1cc(Br)ccc1Cl,-0.1,-0.6,16.4,-2.2
Cc1ccccc1N1C(=O)c2cccnc2C1O (configuration not stated),0.0,0.5,8.0,7.4
COc1cccc(NS(=O)(=O)c2cc(C(=O)N3CCCC3)ccc2NCCc2ccc(OC)c(OC)c2)c1,0.0,0.2,7.8,4.1
Cc1ccc(C(=O)N2CCN(c3ccc(F)cc3)CC2)o1,0.2,-0.4,15.3,9.6
O=C1NC(=S)S/C1=C\c1ccc(SCc2ccco2)o1,-1.5,-0.8,58.2*,18.1
CN(C)C(=O)[C@@H]1C[C@@H](Sc2ccccn2)CN1Cc1ccccc1F,0.1,-1.5,1.6,9.2
CCc1ccc(-c2cc(C(=O)N3CCN(c4ncccn4)CC3)c3ccccc3n2)s1,0.0,1.4,-13.6,33.1*
COc1ccc(NC(=O)c2cc(-c3ccncc3)nc3ccccc23)cc1,-0.3,0.3,-2.5,40.5*
SMILES,FBW7 act,GPR151 ag,MITF inh,TEAD-YAP block
Cc1ccc(CSc2nc3ccc(NC(=O)c4ccc(Cl)cc4)cc3s2)c(C)c1,-0.1,0.5,-6.9,-2.3
CC(C(=O)Nc1cccc(Cl)c1)N1C(=O)c2cccc([N+](=O)[O-])c2C1=O (configuration not stated),0.0,0.5,-4.2,0.7
CCN1CCN(Cc2cc(Cl)c3cccnc3c2O)CC1,-0.1,1.1,50.1,46.7*
CC(C(=O)Nc1ccccc1Cl)N1C(=O)c2ccccc2S1(=O)=O (configuration not stated),1.1,2.7,17.8,3.3
CCOC(=O)C1=C(C)NC(=O)NC1c1ccc(-c2ccccc2)cc1 (configuration not stated),-0.1,4.9,-1.1,40.4*
c1cnc(Nc2nc3ncnc(Nc4ccc(N5CCOCC5)cc4)c3[nH]2)nc1,-0.3,-1.6,16.9,53.4*
O=C(Nc1ccccc1Cl)c1cc(F)ccc1[N+](=O)[O-],0.2,0.2,11.3,79.8*
CCOc1ccc2nc(N3CCCC3)sc2c1,-0.2,-2.0,3.1,42.5*
FC(F)(F)c1cc(Nc2ncnc3sc4c(c23)CCCC4)ccc1Cl,0.3,-1.1,14.6,8.9
CN(C)CCNC(=S)Nc1cccc(C(F)(F)F)c1,0.6,3.1,4.6,-0.8
Cc1cccn2c(=O)c3cc(C(=O)N4c5ccccc5CC4C)sc3nc12 (configuration not stated),0.1,0.3,0.3,-13.9
CN(C(=O)c1cc(-c2cccc(O)c2)on1)c1ccccc1,0.0,-0.1,-11.7,48.5*
Cc1cc([N+](=O)[O-])nn1CC(=O)Nc1cccc(F)c1C#N,0.3,0.5,6.0,36.4*
Nc1ccc2c(c1)C(=O)N(c1ccc(O)cc1)C2=O,0.0,0.2,2.5,3.9
Cn1c(=O)oc2cc(S(=O)(=O)NC3CCN(Cc4ccccc4)CC3)ccc21,0.0,-1.1,13.3,-1.1
CN(C)c1ccc(Nc2ncnc3ccc(Br)cc23)cc1,-0.4,1.0,-0.8,34.0*

# High-throughput results: PubChem BioAssay, The Scripps Research Institute Molecular Screening Center
